PLK1 PBD inh – qHTS for Inhibitors of PLK1-PDB (polo-like kinase 1 - polo-box domain): Primary Screen. Serine/threonine-protein kinase PLK1 (Homo sapiens), P53350. Plk1 PBD binding of FITC phosphopeptide, fluorescence polarization. Potency, µM, inactives show max response, negative = inhibition, hits mostly inhibitors. 2.8% of 360,000 active. AID 720504, 2013; also: potency is read from the fitted curve at half-maximal effect; series mostly up to about 57 µM; % is scaled to controls: 0 for no effect and ±100 for the full control effect; nearly all actives have a fitted effect of over 65% in size
rTrxR1 inhibitor – qHTS Assay for Inhibitors of Mammalian Selenoprotein Thioredoxin Reductase 1 (TrxR1): qHTS; Potency, µM (titrated, usually from 114 µM), for the others: at the top dose activity change, negative = inhibition, most hits filed as inhibitors; recombinant rTrxR1, NADPH fluorescence consumption, selenite substrate; AID 588453, 2011; 1% of 390,000 active; also: potency is read from the fitted curve at half-maximal effect; % is scaled to controls: 0 for no effect and ±100 for the full control effect; nearly all actives have a fitted effect of over 65% in size
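Rat TrxR1 (90 nM in the dispensed reagent) was pre-reduced with 400 uM NADPH for 5 min at room temperature, then incubated with compound for 15 min. After 400 uM selenite was added, NADPH fluorescence (Ex 340/Em 450 nm) was followed for 8 min.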
VDR inh – Inhibitors of the vitamin D receptor (VDR): qHTS | Vitamin D3 receptor (Homo sapiens), P11473 | VDR-SRC2-3 peptide fluorescence polarization, 2 h | Potency, µM, for inactives: max response, negative = inhibition, usual class: inhibitors | 0.93% of 400,000 active | AID 504847, 2011; also: potency is read from the fitted curve at half-maximal effect; % is scaled to controls: 0 for no effect and ±100 for the full control effect
Target sequence (P11473 whole entry, looked up): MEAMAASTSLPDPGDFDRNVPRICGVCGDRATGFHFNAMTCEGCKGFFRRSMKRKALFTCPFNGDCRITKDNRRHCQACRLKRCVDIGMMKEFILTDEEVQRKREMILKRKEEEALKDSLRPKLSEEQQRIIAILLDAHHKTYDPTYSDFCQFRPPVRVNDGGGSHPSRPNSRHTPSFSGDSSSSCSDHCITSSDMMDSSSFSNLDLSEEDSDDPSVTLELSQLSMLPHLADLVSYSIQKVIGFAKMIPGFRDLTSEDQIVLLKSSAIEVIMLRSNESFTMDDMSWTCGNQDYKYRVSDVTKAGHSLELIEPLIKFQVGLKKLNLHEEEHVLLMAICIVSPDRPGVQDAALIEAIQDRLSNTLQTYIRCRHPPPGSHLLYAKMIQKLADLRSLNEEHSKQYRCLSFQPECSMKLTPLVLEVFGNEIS
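Fluorescence polarization assay of small-molecule disruption of VDR binding to coregulator peptide SRC2-3. Compounds and controls pin-transferred, then read after 2 h incubation at ambient room temperature.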
IDH1 R132H inh – qHTS for Inhibitors of mutant isocitrate dehydrogenase 1 (IDH1): qHTS. 0.093% of 390,000 active. Isocitrate dehydrogenase [NADP] cytoplasmic (Homo sapiens), O75874. IDH1-R132H enzyme, NADPH consumption, diaphorase/resazurin fluorescence. Potency, µM (series often up to 76.6 µM), for inactives: at the top dose activity change, negative = inhibition, actives largely listed as inhibitors; also: potency is read from the fitted curve at half-maximal effect; % is scaled to controls: 0 for no effect and ±100 for the full control effect; nearly all actives have a fitted effect of over 65% in size
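IDH1-R132H (0.5 ug/mL) preincubated 30 min with compound, then NADPH (0.016 mM) and alpha-KG (2 mM) added; 80 min at RT, pH 7.5. Remaining NADPH coupled via diaphorase/resazurin to fluorescence (540/590 nm); concentration-response curves normalized to no-enzyme control.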
Sfp inh – qHTS Assay for Inhibitors of Bacillus subtilis Sfp phosphopantetheinyl transferase (PPTase); 4'-phosphopantetheinyl transferase ffp (Bacillus subtilis), Q9F4F7; Biochemical Sfp PPTase activity, qHTS; Potency, µM, for inactives: largest response in the series, negative = inhibition, hits mostly inhibitors; 3.5% of 310,000 active; AID 1490, 2009;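 also: the enzyme is Sfp with the accession as filed and its product quenches rhodamine fluorescence; potency is read from the fitted curve at half-maximal effect; 0% = enzyme reaction without inhibitor and -100% = no enzyme wells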
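Compounds were incubated with enzyme (final 15 nM) for 15 min at room temperature before substrate addition started the reaction. Fluorescence at 525 nm excitation, 598 nm emission was recorded immediately and after 30 minutes.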
TrxR1 substrate – qHTS Assay for Substrates of Mammalian Selenoprotein Thioredoxin Reductase 1 (TrxR1): qHTS; Thioredoxin reductase 1, cytoplasmic (Rattus norvegicus), O89049; purified TrxR1 substrate turnover, NADPH consumption readout; Potency, µM (highest dose often 114 µM), inactives show top-dose activity change, negative = substrate turnover; 0.01% of 390,000 active; also: potency is read from the fitted curve at half-maximal effect; % is scaled to controls: 0 for no effect and ±100 for the full control effect; nearly all actives have a fitted effect of over 50% in size
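Rat TrxR1, dispensed at 90 nM, was prereduced with 400 uM NADPH (final) for 5 min at ~22 deg C, then incubated with compound 15 min before 400 uM selenite. A first-read NADPH fluorescence drop versus no-compound background flagged substrates.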
USP1 UbRho – Inhibitors of USP1/UAF1: Hit Validation in Primary Assay; shares compounds with VDR inh; Potency, µM (top dose mostly 114 µM), for the others: top-dose activity change, negative = inhibition, most hits filed as inhibitors; Ub-Rhodamine cleavage, fluorescence kinetic read; 50% of 50 active
VDR inh confirm – qHTS for Inhibitors of the vitamin D receptor (VDR): Hit Validation in Primary Screen. 89% of 840 active. AID 602199, 2012. Potency, µM, hits mostly inhibitors. shares compounds with VDR inh. VDR-coactivator inhibition assay, qHTS confirmation; also: potency is read from the fitted curve at half-maximal effect
VDR FP – qHTS for Inhibitors of the vitamin D receptor (VDR): Hit Validation using a Fluorescein Assay. shares compounds with VDR inh. AID 602200, 2012. VDR-coactivator binding, fluorescein fluorescence polarization. 48% of 840 active. Potency, µM (series often up to 57.1 µM), inactives show at the top dose activity change, negative = inhibition, hits mostly inhibitors; also: potency is read from the fitted curve at half-maximal effect
VDR bla – qHTS for Inhibitors of the vitamin D receptor (VDR): Hit Validation using a Beta-Lactamase Assay. AID 602202, 2012. VDR beta-lactamase reporter cells, FRET ratio; cells co-treated with VDR agonist LG190178. Potency, µM (series often up to 46.1 µM), without a hit: at the highest dose activity change, negative = inhibition, actives largely listed as inhibitors. 23% of 840 active. shares compounds with VDR inh; also: potency is read from the fitted curve at half-maximal effect; % is scaled to controls: 0 for no effect and ±100 for the full control effect
VDR viability – qHTS for Inhibitors of the vitamin D receptor (VDR): Hit Validation using a Cytotoxicity Assay. shares compounds with VDR inh. cytotoxicity counter-screen, cell viability, qHTS. Potency, µM (top dose mostly 48.3 µM), without a hit: at the highest dose activity change, negative = cytotoxicity, usual class: cytotoxic. 18% of 840 active. AID 602204, 2012;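 also: potency is read from the fitted curve at half-maximal effect; plate controls were DMSO for no effect and high-concentration cycloheximide for full effect; nearly all actives have a fitted effect of over 75% in size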
* = called active by the depositor; ? = inconclusive; · = no result shown; ! = not confirmed by another sample; [ ] = remark or other dose. Sampled rows, rich in hits. Any-hit rate of the full collection: about 5.2%. Calls follow the shape of the dose curve; as a rule, active = well fitted curve in the direction sought with a large enough effect; inconclusive = small, poorly fitted or top-dose-only effect, or another doubt; inactive = no such curve, though single readings can be large; an effect the other way counts as inactive or inconclusive.

SMILES	PLK1 PBD inh	rTrxR1 inhibitor	VDR inh	IDH1 R132H inh	Sfp inh	TrxR1 substrate	VDR inh confirm	VDR FP	VDR bla	VDR viability	others
CCOC(=O)CCS(=O)(=O)c1nc(-c2ccccc2)cc(C(F)(F)F)n1	?	16µM*	45µM*	7%	10µM*	6%	6*	10µM*	?	?
CC1(C)CCC2=C(O1)c1ccccc1C(=O)C2=O	·	25µM*!	8.9µM*	·	63µM*!	18µM*	14*	11µM*	?	24µM*!	USP1 UbRho=8.3µM*
COc1ccccc1/C=C/C(=O)c1ccc(Cl)cc1	-12%	-13%	?	11%	?	-4%	·	·	·	·
O=C1ON=C(c2ccccc2)/C1=C/c1ccco1	1.1µM*	-21%	?	3%	50µM*	3%	8.4*	?	-30%	?
CN(C(=O)COC(=O)c1ccccc1C(=O)N(C)c1ccccc1)c1ccccc1	-13%	8%	1%	3%	17%	-2%	·	·	·	·
Oc1ccc(C(=S)N2CCN(c3cccc(Cl)c3)CC2)cc1	8.4µM*	?	?	-1%	16µM*	0%[57.1 µM]	?	?	-23%	4%
Cc1oc2c(c1C(=O)c1ccccc1)C(=O)C(=O)c1ccccc1-2	?	62%[57.1 µM]	?	16%	50µM*	?	2.5*	3.2µM*	21µM*	3.4µM*
CS(=O)(=O)c1ccc(S(=O)CC(=O)OCc2ccccc2)c([N+](=O)[O-])c1 (stereo not drawn)	2.4µM*	2.8µM*	18µM*	-2%	-27%	6%[57.1 µM]	9.5*	13µM*	?	21µM*
N#CC1=C(N)C(C#N)(C#N)C(c2cccnc2)C2CN(C(=O)OCc3ccccc3)CC=C12 (stereo not drawn)	-28%	?	20µM*	52µM*	-1%	2%	12*	?	6%	-8%
CC(=O)Nc1ccc(/C=N/Nc2nc3ccccc3s2)cc1	3%	14%	-5%	-4%	-8%	-3%	·	·	·	·
COc1ccccc1NC(c1cccnc1)c1ccc2cccnc2c1O (stereo not drawn)	3µM*	0.71µM*	50µM*	2%	20µM*	-6%	9.5*	?	-12%	-7%
O=C(CN1C(=O)c2ccc([N+](=O)[O-])cc2C1=O)NCC1CCCO1 (stereo not drawn)	-8%	9%	-6%	-3%	·	-2%	·	·	·	·
CCOc1cc(/C=C2\COc3ccccc3C2=O)cc(Br)c1OCC(=O)N(C)C	-26%	?	20µM*	3%	50µM*	4%[0.457 µM]	6*	?	?	18µM*
CCCn1cnnc1CNC(=O)[C@H]1O[C@@H](n2ccc(=O)[nH]c2=O)[C@H](O)[C@@H]1O	1%	·	·	·	·	·	·	·	·	·
CC(C)Cc1nn2c(=O)cc(COc3ccc(NC(=O)c4ccco4)cc3)nc2s1	-8%	-11%	2%	-3%	19%	0%	·	·	·	·
CCOc1ccc2nc3ccc4[nH]onc4c3c2c1	-11%	-2%	-14%	4%	·	10%	·	·	·	·
N#CC1=C(N)Oc2c(ccc3cccnc23)C1c1ccccc1 (stereo not drawn)	-1%	-13%	-13%	0%	9%	4%	·	·	·	·
O=S(=O)(c1ccc(Oc2ccc(Cl)cc2)nc1)N1CCOCC1	-8%	0%[57.1 µM]	-17%	4%	·	-1%[57.1 µM]	·	·	·	·
COC(C1CCCCC1)C(C)C(OCc1cccc(Br)c1)C(C)CO (stereo not drawn)	·	·	·	·	-1%	·	·	·	·	·
O=C(NCc1cccnc1)/C(=C\c1ccc(-c2cccc(Cl)c2)o1)S(=O)(=O)c1ccccc1	-30%	11µM*	45µM*	-6%	-23%	-7%	24*	?	6.5µM*	18µM*
Cc1ccc(C(=O)N/C(=C/c2ccco2)C(=O)N2CCCCC2)cc1	-1%	-35%	11%	-7%	-3%	-9%	·	·	·	·
O=C(/C(=C/c1ccc(Cl)cc1)c1nc2ccccc2[nH]1)c1cccs1	-11%	?	18µM*	-7%	-1%	-10%	9.5*	?	6.5µM*	8.2µM*
COc1ccc(NC(=O)COC(=O)c2ccc(S(=O)(=O)N(C)c3ccccc3OC)cc2)c(OC)c1	·	·	·	·	23%	·	·	·	·	·
CCN(CC)CCC(c1ccc(N(C)C)cc1)c1c(OC)cc(OC)c2c1OC(=O)CC2c1ccc(OC)cc1 (stereo not drawn)	·	-17%	0%	·	-12%	-4%	·	·	·	·
Cc1sc2ccccc2[n+]1CCc1ccccc1	·	10%	·	·	·	-2%	11*	7.9µM*	14%	4%

Source: PubChem BioAssay
